In ChEMBL document CHEMBL3988442, “University of Dundee, Small-Polar-MMV Screening Library” (2021):
About 13,000 (27%) of roughly 48,000 compounds showed an effect of 50% or more. Some of the results follow.

test system: Wolbachia pipientis; assay: Anti-Wolbachia Cell-Based Screen; format: functional; design: scale not given: in the data most compounds retested in dose-response had high values; settings: 5 µM

SMILES | Percent Effect
O=C(c1cccc(CO)n1)N1CCOC(c2ccc(Cl)c(Cl)c2)C1 (configuration not stated) | -12.21%
CN1CC(c2ccccc2)CC2(CCN(CC(=O)N(C)C)CC2)C1 (configuration not stated) | -1.357%
N#Cc1cccc(S(=O)(=O)NC2CCN(Cc3ccccc3)C2=O)c1 (configuration not stated) | -3.444%
Cn1ncc(N2CCOCC2)c(Cl)c1=O | 6.365%
CC(=O)N(C)CC(=O)Nc1cc(C(F)(F)F)c[nH]c1=O | -5.133%
CCCN1CCCC2(CCN(S(=O)(=O)c3cccnc3)C2)C1=O (configuration not stated) | 3.088%
Cc1cccc(C(=O)N2CCn3c(CN4CCN(C)CC4)cnc3C2)n1 | -13.05%
O=C(c1ccccn1)N1CCc2nc(-c3cnccn3)nc(O)c2C1 | -8.53%
CN(Cc1ncc(C(C)(C)C)o1)C1CCCN(c2cccnn2)C1 (configuration not stated) | -2.807%
O=C(NCc1ccc(C(=O)N2CCCC2)cc1)c1cn2c(n1)CNCC2 | -4.939%
Cc1ccc(C(=O)NCC2CCN(Cc3ccccc3C#N)C2)cn1 (configuration not stated) | -20.5%
CN(C)C(=O)CS(=O)(=O)Cc1cc(Cl)c2c(c1)OCCO2 | 128.9%
CN(Cc1cc(-c2cccnc2)no1)C(=O)c1cccn1C | -14.42%
O=C(NCCNc1cnccn1)N1CC=C(c2ccccc2)CC1 | -24.03%
CC(C)CN1CCCC12CCN(c1nncs1)C2.O=C(O)C(F)(F)F (configuration not stated) | 16.12%
CCC(C(=O)NCc1ccncc1)N(c1cccc(Cl)c1)S(C)(=O)=O (configuration not stated) | -1.901%
CC(C)Sc1ccc(C(C)NC(=O)Cn2cccnc2=O)cc1 (configuration not stated) | -6.353%
O=C1CCCN1Cc1ncn2c1CN(C(=O)C1CC=CC1)CCC2 | 99.96%
CCOC(=O)CNc1nc(COC)nc2c1cnn2C | 5.543%
c1ccc(OCCN2CCC(c3cnccn3)CC2)cc1 | 90.65%
CC(NC(=O)c1ccc2c(c1)COC2)c1cccc(N2CCOC2=O)c1 (configuration not stated) | -4.788%
COc1ccc(C(=O)NC2CC2)c(OC2CCN(CC3CC3)CC2)c1 | 4.837%
CCN(C(=O)c1ccc2nnc(C3CCN(C(C)=O)C3)n2c1)C(C)C (configuration not stated) | -2.519%
CC(=O)N1CCCCC1c1nc2c(c(NC3CCCC3)n1)CN(C)CC2 (configuration not stated) | 71.52%
Cc1ccc(S(=O)(=O)NC2CNC(=O)C2)cc1C (configuration not stated) | -5.685%

SMILES | Percent Effect
Cc1ccc(C(=O)N2C[C@@H](NS(C)(=O)=O)[C@H](C(C)C)C2)cc1O | 5.531%
CN(C)c1cncc(C2CCN(CC3(O)CCCCC3)CC2)n1 | 90.17%
CCc1ccc(CNCC2CCN(CCO)CC2)cc1 | -51.45%
Cc1nc(C)n(CC2CCCN(CCc3ccccn3)C2)n1 (configuration not stated) | -0.6255%
COc1ncccc1CN1Cc2nccn2CC(CN2CCCC2)C1 (configuration not stated) | 87.46%
COc1ccc(Cl)cc1CCNC(=O)N(C)CC1CCOC1 (configuration not stated) | 11.56%
O=C(NS(=O)(=O)c1ccc2c(c1)OCCO2)c1ccc(Br)cc1F | -2.402%
CCC[C@H]1CN(Cc2nccn2C)C[C@@H]1NC(=O)C1(COC)CCC1 | -15.87%
Cc1ccnc(N2CCN(C3CCS(=O)(=O)C3)CC2)n1 (configuration not stated) | 0.9659%
COCCCC1CCCCN1Cc1cn2cc(C)ccc2n1 (configuration not stated) | 95.19%
Cc1nc(N2CCCC2)ncc1-c1cc(O)nc(N2CCCC2)n1 | 3.993%
CN1CCN(Cc2nc3ccccc3[nH]2)[C@H]2CS(=O)(=O)C[C@H]21 | -11.18%
CCc1noc(C(C)SCCS(C)(=O)=O)n1 (configuration not stated) | 3.138%
N#Cc1ccc(CNC(=O)NCCC(=O)NC2CCCC2)c(F)c1 | 1.823%
Cc1nc(SCC(=O)Nc2ccc(C(N)=O)cc2)c(C#N)c(C)c1C | 108.9%
CS(=O)(=O)N1CCC(NC(=O)COc2ccc(Cl)cc2)CC1 | 131.2%
Cc1cc(C)c2cc(CNC(C)C)c3nn(C)c(=O)n3c2c1 | 117%
CN1Cc2ccccc2CC2(CCN(C(=O)N3CCOCC3)CC2)C1=O | 102.4%
COc1ccc(CN2CCN(CC3CC3)[C@@H]3CS(=O)(=O)C[C@@H]32)cc1O | 13.23%
Cc1noc(CS(=O)(=O)C/C=C/c2ccccc2)n1 | -7.047%
O=C(c1cc(C2CC2)nc2onc(-c3ccccc3)c12)N1CCOCC1 | 3.139%
CCOc1nnc(CN(CC)CC(=O)NC(C)C)s1 | 101.2%
Cc1nccn1-c1cncc(C2CCCN2Cc2ccccc2)n1 (configuration not stated) | 97.46%
Cc1cnn(CC2CCN(CC(O)c3ccccc3F)CC2)c1 (configuration not stated) | -4.357%
CC(CNC(=O)c1c[nH]nn1)Oc1ccccc1Br (configuration not stated) | -9.853%

SMILES | Percent Effect
Cc1n[nH]c(C2CN(C(=O)c3ccc4c(c3)COC4)CCO2)n1 (configuration not stated) | -48.4%
O=C(Cc1csc(-c2ccccc2Cl)n1)NCc1cccc(C(=O)O)c1 | 96.86%
Cc1ccc(C)c(Oc2ccc(CNC(=O)C3CCC(=O)N3)cn2)c1 (configuration not stated) | -2.356%
COC(C)(C)c1noc(C2(C#N)CCCCC2)n1 | -1.328%
CCCn1nccc1C(=O)N1CCCN(CCCc2ccccc2)CC1 | -7.679%
O=C(NCC(O)c1cccc(F)c1)C1CCN(C(=O)C2CCC2)CC1 (configuration not stated) | -0.7968%
F[C@@H]1CN(CC2CC2)C[C@@H]1OCc1nc2ccccc2[nH]1 | -1.846%
CN(Cc1ccc(F)cc1)C(=O)NCc1nnc2n1CCC2 | 105%
CC(C)(O)CN1CCN(C(=O)COCC(F)(F)F)CC1 | 2.26%
CC(NC(=O)NCCNc1cnccn1)c1cccs1 (configuration not stated) | 5.831%
CN(C)C(C(=O)N1CCSCC1)c1ccccc1F (configuration not stated) | 0.1762%
CCCC(=O)NC1CCc2c(ccc(=O)n2Cc2csc(C)n2)C1.O=C(O)C(F)(F)F (configuration not stated) | 92.99%
CCc1noc(CN2CCC(C(=O)Nc3cnn(CC)c3)CC2)n1 | 82.9%
CN(C)C(=O)CO[C@H]1CN(Cc2ccccc2)[C@@H]2CCCO[C@H]12.O=C(O)C(F)(F)F | 0.8065%
Cc1cccc2cc(CN3CCC(O)(CN4CCCC4)CC3)c(=O)[nH]c12 | -13.98%
Cn1cc(C(=O)N2CCCN(C3Cc4ccccc4C3)CC2)cn1 | -3.221%
Cc1cccc(C(=O)NCc2ccnc(N(C)C)c2)n1 | -3.78%
Cc1nc2ncccn2c1C(=O)N1CCc2[nH]cnc2C1 | 16.62%
O=c1cc(CN2CCC(CCc3ccc(O)cc3)CC2)[nH]c(=O)[nH]1 | -18.62%
OC1CCCOC12CCN(CCCOc1ccccc1F)CC2 (configuration not stated) | 114.2%
CCOc1cccc(NS(=O)(=O)c2cc(C(=O)O)cs2)c1 | 19.91%
O=C(C1SCCc2sccc21)N1CC(O)C1 (configuration not stated) | -8.874%
Cc1cccc(C2CCCN(C(=O)CN3CCC(C(N)=O)CC3)C2)c1 (configuration not stated) | -7.369%
Cn1ncc(N2CCC(CNC3CC(c4ccccc4)C3)CC2)cc1=O (configuration not stated) | 0.2132%
Cc1cnc(C(=O)N2CCNCC2C(=O)NCc2ccncc2)cn1 (configuration not stated) | -22.4%

SMILES | Percent Effect
O=C(CNc1cc(-c2ccccc2)nc2ccnn12)NC1CC1 | -3.438%
CCOC(=O)N1CCC(C(=O)c2cc(F)ccc2F)CC1 | -8.485%
Cc1c(-c2cccs2)nn2c(O)c3c(nc12)CN(C(=O)C1CC1)C3 | 98.04%
CCCS(=O)(=O)NCCc1ncc(C)s1 | 113.4%
NC(=O)c1cccc2nc([C@H]3CCN(Cc4ccccc4F)C3)[nH]c12 | 1.754%
Cn1ccnc1CN1CCN(Cc2cc(-c3ccccc3)no2)CC1 | 10.9%
CN(C)Cc1cc(C2CCN(C(=O)C3CC34CCC4)CC2)nn1C.Cl (configuration not stated) | 106.1%
COc1ccc2c(ccn2CC(=O)N2CCCC2c2cnn(C)c2)c1 (configuration not stated) | 0.9225%
CCCc1cc(C(=O)NCCCn2nnc3ccccc32)no1 | 2.161%
CC(C)CCn1nc2ccc(S(=O)(=O)N3CCOCC3)cn2c1=O | 120.3%
c1ccc(-c2nc(CNC3CCc4ncnn4C3)co2)cc1 (configuration not stated) | 3.463%
CC1CCN(c2nc(O)cc(C3CC(=O)N(C4CCCCC4)C3)n2)CC1 (configuration not stated) | 162.6%
C[C@@H]1CN(C(=O)CCN2CCCC2)CC[C@@]1(O)C1CCOCC1 | 18.72%
CCC(CO)N(Cc1ccncc1)Cc1c[nH]nc1-c1ccc(F)cc1 (configuration not stated) | -8.532%
CN(C)c1ccc(CN2C[C@H]3CC[C@@H]2CN(C2CCOCC2)C3)cn1 | 13.91%
Cc1nc[nH]c1CN1CCOC(c2ccc(Cl)c(Cl)c2)C1 (configuration not stated) | 1.288%
N#Cc1ccccc1C(=O)N1CCC2(CC(=O)NC2=O)C1 (configuration not stated) | -23.72%
CN(C)[C@H]1CCCCN(Cc2cnc(NCc3ccccc3)nc2)C1 | -3.217%
CC(C)n1ccnc1C1CCCN(c2nc3ccccc3s2)C1 (configuration not stated) | 8.79%
O=C(NC[C@H]1CCCC[C@H]1O)c1cccc2[nH]c(-c3cccs3)nc12 | 118.3%
c1ccc(-n2cc(CN3CCCC3Cn3cccn3)nn2)cc1 (configuration not stated) | 141.8%
N#Cc1ccnc(N2CCN(Cc3cccc(F)c3)CC2)c1 | 16.74%
